Some test systems named below: HCT-15 colon; HT29 colon; SNB-19 CNS; U251 CNS; PC-3 prostate; SK-MEL-5 melanoma; UACC-62 melanoma; LOX IMVI melanoma; SK-MEL-28 melanoma.
Assay in all cases: NCI-60 one-dose screen, 48 h (100 = growth as untreated, 0 = no growth, -100 = all killed)
Conditions in all cases: 10 µM unless noted

Compounds without any hit were thinned out: in the full panel of roughly 83,000, 20% have a hit.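 Note: values are percent growth. 100 is the growth of untreated cells, values between 100 and 0 indicate rising inhibition; between -100 and 0 indicates cell death.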 A number with no mark means an inactive call. The source made the active and inactive calls. The calls were made as follows: active = growth percent below 10; inactive = the rest.

For `Cc1ccc(/C=C2\CN(C(=O)CCN3CCC(=NO)CC3)C/C(=C\c3ccc(C)cc3)C2=O)cc1`, the growth in the assay with HCT-15 colon is -27.9% (active); with HT29 colon, -42.8% (active); in the assay with SNB-19 CNS, 7.61% (active); in the assay on U251 CNS, -49.6% (active); with PC-3 prostate it was 11.7%; in the assay with SK-MEL-5 melanoma, -23.6% (active). The growth with UACC-62 melanoma was -50.8% (active); with LOX IMVI melanoma, -89.7% (active); in the assay with SK-MEL-28 melanoma, -17.5% (active).

As for `Nc1cccc(-c2nc3sccn3c2-c2ccnc(NCCNS(=O)(=O)c3ccc(C(F)(F)F)cc3)n2)c1`, the growth in the assay with HCT-15 colon was 47.3%; in the assay on HT29 colon, 45.7%; in the assay on SNB-19 CNS, 75.4%; with U251 CNS, 52.4%; with PC-3 prostate it was 51.6%; with SK-MEL-5 melanoma, 32.9%. The growth in the assay on UACC-62 melanoma is 61.6%; in the assay with LOX IMVI melanoma, 38.8%; in the assay on SK-MEL-28 melanoma it was 82.2%.

In the case of `CCCCOc1ccc(/C=C2/SC(N3CCCC3)=NC2=O)cc1`, the growth is 97.2% with HCT-15 colon; 94.6% in the assay with HT29 colon; 92.8% in the assay with SNB-19 CNS; 84.6% in the assay on U251 CNS; 88.7% with PC-3 prostate; 95.2% in the assay with SK-MEL-5 melanoma. Further, the values for the growth in the assay with UACC-62 melanoma, in the assay on LOX IMVI melanoma and with SK-MEL-28 melanoma were 87.4%, 96.2% and 101%, respectively.

Regarding `O=[N+]([O-])c1cnc(Sc2ccncn2)s1`, the growth in the assay with HCT-15 colon was -16% (active); in the assay with HT29 colon it was 55.5%; in the assay with SNB-19 CNS, 103%; in the assay on U251 CNS, 91.9%; with PC-3 prostate, 14.4%; in the assay with SK-MEL-5 melanoma, 88.2%. For the same compound, the growth with UACC-62 melanoma was 70.4%; in the assay on LOX IMVI melanoma, 64.5%; in the assay with SK-MEL-28 melanoma it was -61% (active).

Take `O=C1c2c(Cl)c(Cl)c(Cl)c(Cl)c2C(=O)C2(Cl)CC=CCC12Cl` (stereo not given): the growth in the assay with HCT-15 colon is -74.2% (active); in the assay on HT29 colon it was -39.2% (active); with SNB-19 CNS, 13.5%; with U251 CNS it was -30.2% (active); in the assay with PC-3 prostate, -55.4% (active); in the assay with SK-MEL-5 melanoma it was 57.3%. For the same compound, the growth with UACC-62 melanoma was 32.6%; in the assay on LOX IMVI melanoma it was -84.3% (active); in the assay on SK-MEL-28 melanoma it was -58.8% (active).

For `COc1ccc(/C=C2\CN(Cc3cn(CCNc4ccnc5cc(Cl)ccc45)nn3)C/C(=C\c3ccc(OC)c(OC)c3)C2=O)cc1OC`, the growth was 76% in the assay with HCT-15 colon; -42.4% (active) in the assay on HT29 colon; 58.1% with SNB-19 CNS; 6.39% (active) with U251 CNS; 12.1% in the assay on PC-3 prostate; 10.8% in the assay with SK-MEL-5 melanoma. The growth with UACC-62 melanoma was 7.74% (active); with LOX IMVI melanoma it was -28.3% (active); with SK-MEL-28 melanoma, 21.6%.

`O=C(NCCCNc1nccc(-n2ccc3cccnc32)n1)c1c(F)cccc1F`: the growth in the assay on HCT-15 colon is 99.9%; in the assay with HT29 colon, 104%; in the assay on SNB-19 CNS, 95.7%; in the assay with U251 CNS, 102%; in the assay with PC-3 prostate, 96.8%; in the assay on SK-MEL-5 melanoma, 99.2%. Further, the figures for the growth with UACC-62 melanoma, in the assay on LOX IMVI melanoma and with SK-MEL-28 melanoma were 97.6%, 102% and 111%, respectively.

Consider `CCOC(=O)c1cn2c3c(cccc3c1=O)C(=O)/C(=C/c1cccc(Cl)c1Cl)C2`, for which the growth was 117% in the assay on HCT-15 colon; 99.9% with HT29 colon; 94.9% in the assay on SNB-19 CNS; 94.6% in the assay on U251 CNS; 90.8% with PC-3 prostate; 91.2% with SK-MEL-5 melanoma. For the same compound, the growth was 67.9% with UACC-62 melanoma, 99.7% in the assay on LOX IMVI melanoma and 106% with SK-MEL-28 melanoma.

For `COc1cc(-c2nn(-c3cccc(NC(=O)Nc4ccc(Cl)c(Cl)c4)c3)cc2-c2ccncc2)ccc1Cl`, the growth in the assay with HCT-15 colon was 12.7%; in the assay on HT29 colon it was 1.12% (active); in the assay on SNB-19 CNS, 27.2%; in the assay on U251 CNS it was -6.02% (active); in the assay with PC-3 prostate, -17.6% (active); in the assay on SK-MEL-5 melanoma, -80% (active). Also, the growth is -65.1% (active) in the assay with UACC-62 melanoma, 1.38% (active) in the assay with LOX IMVI melanoma and 4.96% (active) with SK-MEL-28 melanoma.

Take `Cn1c(=O)cc(NC(=O)CN2CCN(c3cc4c(cc3F)c(=O)c(C(=O)O)cn4C3CC3)CC2)[nH]c1=O`: the growth in the assay with HCT-15 colon was 99%; in the assay on HT29 colon it was 103%; in the assay on SNB-19 CNS, 98.4%; in the assay on U251 CNS, 101%; with PC-3 prostate, 95.2%; with SK-MEL-5 melanoma it was 101%. Besides, the growth with UACC-62 melanoma was 96.3%; in the assay with LOX IMVI melanoma it was 99.5%; in the assay with SK-MEL-28 melanoma it was 107%.

For the compound `O=C(Nc1ccc2c(c1)OCCO2)C(=O)c1c[nH]c2ccccc12`, the growth was 33.5% in the assay on HCT-15 colon; 4.06% (active) in the assay with HT29 colon; 46.9% in the assay on SNB-19 CNS; 34% in the assay on U251 CNS; 28.9% with PC-3 prostate; 29.7% in the assay with SK-MEL-5 melanoma. Moreover, the growth in the assay on UACC-62 melanoma was 33.1%; in the assay on LOX IMVI melanoma, 36.1%; in the assay with SK-MEL-28 melanoma, 53%.

Take `O=C(O)COc1ccc(-c2cssc2=S)cc1`: the growth in the assay with HCT-15 colon is 99.4%; in the assay on HT29 colon, 87.5%; in the assay on SNB-19 CNS, 105%; in the assay with U251 CNS, 98.2%; in the assay with PC-3 prostate it was 104%; in the assay on SK-MEL-5 melanoma, 100%. Moreover, the growth in the assay on UACC-62 melanoma is 107%; with LOX IMVI melanoma, 96.6%; in the assay with SK-MEL-28 melanoma, 108%.

As to `CC(C)C(C(=O)NCCN1CCOCC1)N1C(=O)/C(=C/c2ccc(Br)cc2)SC1=S` (stereo not given), the growth in the assay with HCT-15 colon is 99.9%; with HT29 colon it was 109%; in the assay on SNB-19 CNS it was 92.5%; in the assay on U251 CNS, 98%; in the assay with PC-3 prostate, 90.1%; with SK-MEL-5 melanoma, 98.2%. Moreover, the figures for the growth with UACC-62 melanoma, with LOX IMVI melanoma and in the assay on SK-MEL-28 melanoma were 87.8%, 99% and 96.9%, respectively.

`O=C(O)c1nc(-c2ccccc2)oc1N1CCOCC1`: the growth with HCT-15 colon is 101%; in the assay on HT29 colon it was 108%; in the assay on SNB-19 CNS, 92.3%; with U251 CNS, 90.9%; with PC-3 prostate, 100%; in the assay with SK-MEL-5 melanoma, 105%. Further, the results for the growth in the assay on UACC-62 melanoma, in the assay on LOX IMVI melanoma and with SK-MEL-28 melanoma were 85.2%, 108% and 98.7%, respectively.

Consider `O=[N+]([O-])c1cccc(-c2nc3sccn3c2-c2ccnc(NCCCNS(=O)(=O)c3ccc(C(F)(F)F)cc3)n2)c1`, for which the growth in the assay on HCT-15 colon is 17.6%; with HT29 colon, 36.8%; in the assay on SNB-19 CNS, 69%; in the assay with U251 CNS, 60.9%; with PC-3 prostate, 12%; in the assay on SK-MEL-5 melanoma, -45.5% (active). The values for the growth with UACC-62 melanoma, with LOX IMVI melanoma and with SK-MEL-28 melanoma were -13.2% (active), 17.6% and 49.8%, respectively.
